Test results taken from PubChem BioAssay (Tox21).
Records with an inconclusive call do not appear. Unmarked numbers belong to inactive results. Activity calls are given as the source filed them. Calls follow the shape of the dose curve; as a rule, active = well fitted cell-killing curve with a large enough effect in the repeat runs; inconclusive = weak or mixed curves; inactive = no such curve, though single readings can be large or run the other way.

Experiment: qHTS assay for identifying genotoxic compounds that show differential cytotoxicity against isogenic chicken DT40 cell lines with known DNA damage response pathways - Rad54/Ku70 mutant cell line (AID 743015); also: nearly all actives have a fitted effect of over 60% in size
Settings: DT40 Rad54/Ku70 mutant viability, CellTiter-Glo, 40 h; series mostly up to 66.8 µM; activity change, negative = cytotoxicity: at the top concentration
% is scaled to controls: 0 for no effect and ±100 for the full control effect.

| Compound | activity change, negative = cytotoxicity | Potency |
| --- | --- | --- |
| O=C1CCCCCCCCCCC(=O)OCCO1 | -8.05% |  |
| COc1cc(Cl)ccc1Cl | 7.67% [at 95.1 µM] |  |
| CCNCCO | 14.3% |  |
| CCc1nnc(NS(=O)(=O)c2ccc(N)cc2)s1 | 0.0543% |  |
| FC(F)(F)c1ccccc1 | 1.79% |  |
| CC(C)OC(C)C | 5.73% [at 95.1 µM] |  |
| ClC(Cl)Cl |  | inactive |
| CCCN(CCC)C(=O)C(CCC(=O)O)NC(=O)c1ccccc1 (stereo unspecified) | 2.29% |  |
| CC1(C)O[C@@H]2C[C@H]3[C@@H]4CCC5=CC(=O)CC[C@]5(C)[C@@]4(F)[C@@H](O)C[C@]3(C)[C@]2(C(=O)CCl)O1 | -19.7% [at 30.7 µM] |  |
| O=C(O[C@@H](C(=O)O)[C@@H](OC(=O)c1ccccc1)C(=O)O)c1ccccc1 | 1.2% [at 95.1 µM] |  |

Experiment: qHTS assay to identify small molecule antagonists of the androgen receptor (AR) signaling pathway - cell viability counter screen (AID 743033; also: nearly all actives have a fitted effect of over 45% in size)
Settings: AR-bla HEK293 viability, CellTiter-Glo luminescence, 16 h; series mostly up to 58.5 µM; activity change, negative = cytotoxicity: at the top concentration

| Compound | activity change, negative = cytotoxicity | outcome |
| --- | --- | --- |
| C[C@@H]1CN(c2c(F)c(N)c3c(=O)c(C(=O)O)cn(C4CC4)c3c2F)C[C@H](C)N1 | 2.34% |  |
| CC1(C)C(=O)N(Cl)C(=O)N1Br | 3.16% |  |
| CCCCCCC | 0.317% [at 78.9 µM] |  |
| CCC/C=C/CO | -4.58% |  |
| CCOC(=O)c1ccccc1O |  | inactive |
| Cc1ccc([N+](=O)[O-])cc1Cl | 2.44% [at 78.9 µM] |  |
| OCCN1CCN(CCO)CC1 | 0.834% [at 78.9 µM] |  |
| COc1ccccc1OCC(O)COC(N)=O (stereo unspecified) | -29.3% [at 27 µM] |  |
| C=O |  | inactive |
| CC/C=C\CCOC(=O)CCCCC | 10% |  |
| CCOc1ccc(NC(N)=O)cc1 | 4.24% |  |
| Clc1cccc(-c2cc(Cl)cc(Cl)c2)c1 | 1.81% |  |
| CC1=CC(=O)CC(C)(C)C1=O | -0.628% [at 78.9 µM] |  |
| CN(CC1(C)CCCO1)S(=O)(=O)c1ccc(Cl)c(S(N)(=O)=O)c1 (stereo unspecified) | 2.84% |  |
| C=CCCCCCCCCO | 1.76% |  |
| CC1=NN(c2cc(Cl)c(S(=O)(=O)O)cc2Cl)C(=O)C1N=Nc1ccc(S(=O)(=O)O)cc1 (stereo unspecified) | 0.294% |  |
